Reference: ChEMBL document CHEMBL3988442, “University of Dundee, Small-Polar-MMV Screening Library” (2021)
Out of some 48,000 compounds screened, about 13,000 (27%) showed an effect of 50% or more. This is one part of the list.

Test system: Wolbachia pipientis
Assay: Anti-Wolbachia Cell-Based Screen
Format: functional
Design: scale not given: in the data most compounds retested in dose-response had high values
Settings: 5 µM

Compound | Percent Effect [%]
N#Cc1ccc(SCCOCCO)c(Cl)c1 | -25.21
COCCn1cc(NC(=O)NCC(C)N2CCOCC2)cn1 (configuration not stated) | -7.646
CC(C)(C)SCCN1CC(=O)N2CC[C@@H](O)C[C@H]2C1=O | 105.3
O=S(=O)(Nc1cnn(C2CCOCC2)c1)c1ccc(Br)cc1 | 132.2
COCc1ncn2c1CN(C(=O)C1CC=CC1)CC2 | -12.78
COc1cccc(CNc2nc(C)cc(C)n2)c1OC | 34.66
O=C(Cc1ccc2c(c1)CCC2)NC1CCN(Cc2ccccc2)CC1 | 7.244
CCN1CC(O)CN(C(=O)c2ccc(SC)cc2)CC1=O (configuration not stated) | 105.2
O=C(Cn1nc(C(F)(F)F)c(Br)c1C1CC1)N1CCOCC1 | 103.1
CN(Cc1ccon1)C(=O)C1CC(=O)N(Cc2cccnc2)C1 (configuration not stated) | 3.448
O=C(Nc1nc(-c2ccccc2)ns1)N1CCC(F)CC1 | -10.12
CCn1cnnc1CNC(=O)N(C)Cc1ccc2c(c1)OCCO2 | 2.42
O=C(c1cnc(-c2cccs2)s1)N1CCCC(n2cccn2)C1 (configuration not stated) | 0.5894
COc1ccc(C)cc1CN(C)Cc1nc2c(cnn2C)c(=O)[nH]1 | -1.165
COc1ccc2c(C)c(C(=O)NC3CCOCC3)oc2c1 | -11.52
N#Cc1ccc(N2CCCN(CC(N)=O)CC2)cc1 | -2.311
Cc1ccc2cc(C(=O)N3CCC(O)(C(F)(F)F)CC3)ccc2n1 | 14.37
CC(NCCCc1cnn(C)c1)c1ccc(Br)s1 (configuration not stated) | 0.1879
CC(=O)c1c(F)cccc1NC1CCN(C(=O)C2CCCCC2)CC1 | 1.543
Cc1cncc(C(=O)N2CC[C@@H]3[C@H]2CCC(=O)N3CCN(C)C)c1.O=C(O)C(F)(F)F.O=C(O)C(F)(F)F | -10.7
COc1ccc(Cl)cc1CS(=O)(=O)Cc1nc(C2CC2)no1 | 17.46

Compound | Percent Effect [%]
CCCNC(=O)CCNC(=O)Cc1nc(-c2ccco2)oc1C | -2.58
COc1ccc(CN2CC[C@H](c3nc4cccc(C(N)=O)c4[nH]3)C2)cc1 | -8.435
CCC(CNC(=O)c1nc(=O)[nH][nH]1)Oc1cccc(C(F)(F)F)c1 (configuration not stated) | -1.128
COCCN1CCC(c2nc3ccc(NC4CCC4)cn3n2)CC1.O=C(O)C(F)(F)F | 99.27
CN(C)c1ncccc1C(=O)N1CCCN(c2cccnn2)CC1 | -6.134
CCO[C@@H]1CC[C@H]2[C@H]1OCCN2C(=O)CC1=CCCCC1 | 124.5
CN(C)C1CCN(C(=O)C2SCCc3ccccc32)CC1 (configuration not stated) | -22.58
CN(Cc1ccncc1)C1CC2(CCN(C(=O)c3ccnnc3)CC2)C1 | 2.338
COCCNC(=O)N1CCN(C(C)C(=O)NC2CCCC2)CC1 (configuration not stated) | -10.58
Cc1ncsc1CN1C[C@@H]2COC[C@]2(CNC(=O)c2ccco2)C1.O=C(O)C(F)(F)F | -13.65
Cc1noc(C2CN(S(=O)(=O)C3CC3)Cc3ccnn3C2)n1 (configuration not stated) | -3.92
Cc1nnc(C2Cc3ccccc3CN2Cc2nc(C(C)C)no2)o1 (configuration not stated) | 134.6
Cn1cc2c(n1)C(CNCC1CCOCC1)OCC2.O=C(O)C(F)(F)F.O=C(O)C(F)(F)F (configuration not stated) | 10.93
CCOc1cc(F)ccc1NC(=O)NCC(c1cnn(C)c1)N(C)C (configuration not stated) | 4.743
COc1cccc(OCC(=O)N(C)c2cccnc2)c1 | 104.9
Cc1cc(F)ccc1CN1CCC(O)(CN2CCCCC2)C1 (configuration not stated) | -5.371
O=C(O)C(F)(F)F.O=C(O)C(F)(F)F.O=C1COC2(COCCN(Cc3cccnc3)C2)CN1c1ccoc1 (configuration not stated) | -8.923
CN(Cc1ccnc2ccccc12)C1CCS(=O)(=O)C1.O=C(O)CC(O)(CC(=O)O)C(=O)O (configuration not stated) | 102.4
Cc1ccc(-c2cnc(CCC(=O)NCCN3CCOCC3)o2)cc1C | 7.661
O=C(c1ccsc1)N1CCc2c(CN3CCCC3)n[nH]c2C1 | -0.6462
CCNC(=O)[C@@H]1CCCN1C(=O)c1cccc(CCC(C)(C)O)c1 | 104.5

Compound | Percent Effect [%]
Cc1ccc2c(c1)CCC21CCN(C(=O)CO)CC1 | -11.41
CCn1cc(CN2CCCN(C(=O)CCCn3cncn3)CC2)cn1 | 2.568
Nc1nc(CCC(=O)N2CCOC(CC3CCCCC3)C2)cs1 (configuration not stated) | -4.495
COCc1nc(CNc2cccc(-c3nc(C)c(C)o3)c2)cs1 | -0.1423
Cc1cnc(C(=O)N2CCC3(CCN3Cc3ccc(F)cc3)C2)cn1.O=C(O)C(F)(F)F (configuration not stated) | 105.8
Oc1cc(CCC2CCCCN2)cc(-c2cccnc2)c1 (configuration not stated) | 13.71
O=C1CCCN1Cc1nnc2n1CCCN(C(=O)c1ccc[nH]1)C2 | 114.8
CCOCCN(CCOCC)c1nc(C)nc2sccc12 | -8.835
COC[C@@]12CC[C@@H](N3CCOCC3)C[C@H]1CCN(c1ccc(Cl)cn1)C2 | -5.579
CC(C)(C)OC(=O)N1CCC(C(=O)NC2CCS(=O)(=O)C2)CC1 (configuration not stated) | 6.733
CCc1ccccc1CNC(=O)CNCC(F)(F)F | -0.7333
O=C(CCc1nccs1)N1CCN(c2ccccn2)CC1 | 104.9
O=C1CCC2(CCN(Cc3cc(F)cc(F)c3)CC2)CN1CCO | -11.07
Cc1ccc(CC(=O)N2CCCn3nnc(Cn4cccn4)c3C2)cc1 | -8.474
CN(C)C[C@H]1C[C@H](CO)CN(C(=O)c2cc(S(N)(=O)=O)ccc2F)C1 | -6.33
O=C(CCc1nccs1)N1CCN(c2nccs2)CC1 | 116.1
O=C(NCC1CCOC1)c1csc(-c2ccccc2)n1 (configuration not stated) | 102.2
CN(C)c1ccc(CC2CCCN(c3cnccn3)C2)nn1 (configuration not stated) | 93.08
O=C(CN1CCOC(Cn2cccn2)C1)NCc1cccs1 (configuration not stated) | 2.249
COc1ccc(NC(=O)N(C)Cc2ccco2)cn1 | 3.036
